The record followed here is PubChem BioAssay (NCI).

Test systems include DU-145 prostate; K-562 leukemia; MALME-3M melanoma; MDA-MB-231 breast; RXF 393 renal; SF-268 CNS; SF-295 CNS; SF-539 CNS; M14 melanoma; HCT-15 colon; HT29 colon; SNB-75 CNS; SNB-19 CNS; U251 CNS; PC-3 prostate; SK-MEL-5 melanoma; UACC-62 melanoma; LOX IMVI melanoma; SK-MEL-28 melanoma.
Holding throughout (assay): NCI-60 one-dose screen, 48 h (100 = growth as untreated, 0 = no growth, -100 = all killed)
Common to all, as to conditions: 10 µM unless noted

SMILES strings stand for the structures. This is part of a sample that, as a whole, favours compounds with a hit. Of some 83,000 tested, about 20% had one in any assay.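 Negative percent growth values reflect cell death: -40 means 40% of the cells present at the start died, and -100 means all died.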 Unmarked numbers belong to inactive results. Calls of active or inactive are those of the source. How the source made its calls: active means growth percent below 10; inactive means the rest.

For the molecule `c1ccc2c(c1)CCN(NCCN1CCCC1)C2`, the growth was 110% with DU-145 prostate; 92.2% in the test on K-562 leukemia; 101% in the test on MALME-3M melanoma; 87% in the test on MDA-MB-231 breast; 99.9% with RXF 393 renal; 96.6% in the test on SF-268 CNS. Moreover, the growth is 98% in the test on SF-295 CNS; 97.7% with SF-539 CNS; 93% with M14 melanoma; 105% in the test with HCT-15 colon; 101% in the test on HT29 colon; 70.9% in the test with SNB-75 CNS. Moreover, the growth was 107% in the test with SNB-19 CNS; 94.3% in the test with U251 CNS; 64.6% in the test with PC-3 prostate; 104% with SK-MEL-5 melanoma; 98.6% with UACC-62 melanoma; 90.1% in the test on LOX IMVI melanoma. In addition, the growth in the test with SK-MEL-28 melanoma is 109%.
Consider `CCN1CCN(c2nc(C)cc(N(CCCNc3ccnc4cc(Cl)ccc34)Cc3ccc4c(c3)OCO4)n2)CC1`, for which the growth with DU-145 prostate is 25%; in the test on K-562 leukemia it was -10.5% (active); in the test on MALME-3M melanoma, -81.9% (active); in the test with MDA-MB-231 breast, -32.8% (active); in the test with RXF 393 renal, -73.4% (active); with SF-268 CNS it was -6.06% (active). The growth was -76.1% (active) in the test with SF-295 CNS; -86.1% (active) in the test with SF-539 CNS; -87.9% (active) in the test with M14 melanoma; -32.9% (active) in the test with HCT-15 colon; -26.2% (active) in the test on HT29 colon; -53.5% (active) with SNB-75 CNS. The growth with SNB-19 CNS is 24.8%; in the test with U251 CNS it was -73.7% (active); with PC-3 prostate, 24.7%; in the test on SK-MEL-5 melanoma it was -97.6% (active); with UACC-62 melanoma it was -52.9% (active); with LOX IMVI melanoma, -84.4% (active). In addition, the growth in the test with SK-MEL-28 melanoma is -64.1% (active).
In the case of `O=C(N/N=C/c1ccc(Cl)cc1)c1cc(-c2cc3ccccc3o2)nn1-c1ccccc1`, the growth is 87% in the test on DU-145 prostate; 91.1% in the test with K-562 leukemia; 105% with MALME-3M melanoma; 92.5% in the test with MDA-MB-231 breast; 108% in the test with SF-268 CNS; 107% with SF-295 CNS. The growth in the test with SF-539 CNS was 84.9%; in the test on M14 melanoma, 99.3%; in the test on HCT-15 colon, 93%; in the test with HT29 colon it was 107%; in the test on SNB-75 CNS, 86.5%; in the test on SNB-19 CNS, 94.5%. Besides, the growth is 96% in the test on U251 CNS; 89.6% in the test with PC-3 prostate; 56.3% with SK-MEL-5 melanoma; 83.7% in the test on UACC-62 melanoma; 84.7% in the test on LOX IMVI melanoma.
Take `Cc1cc2c(-c3nc4ccccn4c3NC34CC5CC(CC(C5)C3)C4)c(O)c(O)cc2c(O)c1-c1c(C)cc2c(-c3nc4ccccn4c3NC34CC5CC(CC(C5)C3)C4)c(O)c(O)cc2c1O`: the growth in the test on DU-145 prostate was 19.2%; with K-562 leukemia, 7.38% (active); in the test on MALME-3M melanoma, 7.47% (active); in the test with MDA-MB-231 breast it was 21.9%; in the test on RXF 393 renal, 12.2%; in the test on SF-268 CNS, 17%. The growth is 1.49% (active) in the test on SF-295 CNS; -1.69% (active) in the test with SF-539 CNS; -0.979% (active) in the test on M14 melanoma; 20% with HCT-15 colon; 14.1% in the test with HT29 colon; 19.6% with SNB-75 CNS. In addition, the growth was 17.1% in the test on SNB-19 CNS; 6.36% (active) with U251 CNS; 14.7% in the test on PC-3 prostate; -57.7% (active) with SK-MEL-5 melanoma; 0.552% (active) in the test with UACC-62 melanoma; 3.37% (active) in the test with LOX IMVI melanoma. For the same molecule, the growth in the test on SK-MEL-28 melanoma was 17.3%.
Regarding `Cc1cc(N(CCNc2ccnc3cc(Cl)ccc23)Cc2ccc3c(c2)OCO3)nc(N2CCN(C)CC2)n1`, the growth with DU-145 prostate is 38.2%; with K-562 leukemia, -59.1% (active); in the test on MALME-3M melanoma it was -71.6% (active); with MDA-MB-231 breast it was 4.9% (active); with RXF 393 renal, -45.7% (active); in the test with SF-268 CNS it was 29.3%. Besides, the growth is -66.4% (active) in the test on SF-295 CNS; -80.9% (active) with SF-539 CNS; -79.6% (active) in the test with M14 melanoma; 0.627% (active) in the test on HCT-15 colon; 0.16% (active) with HT29 colon; 32.4% in the test on SNB-75 CNS. The growth in the test on SNB-19 CNS is 29.4%; in the test on U251 CNS, -22.1% (active); in the test with PC-3 prostate, 48.2%; in the test on SK-MEL-5 melanoma, -96.1% (active); in the test on UACC-62 melanoma it was 33.7%; in the test with LOX IMVI melanoma, -71.8% (active). Moreover, the growth in the test with SK-MEL-28 melanoma is -65.7% (active).
Take `O=c1[nH]c(N2CCOCC2)nc2scc(-c3ccccc3)c12`: the growth in the test with DU-145 prostate was 107%; with K-562 leukemia, 101%; in the test on MALME-3M melanoma, 88.8%; in the test with MDA-MB-231 breast it was 108%; with RXF 393 renal it was 97.5%; in the test with SF-268 CNS, 89.4%. Further, the growth is 96.5% with SF-295 CNS; 94.3% in the test with SF-539 CNS; 98.9% in the test on M14 melanoma; 99% in the test on HCT-15 colon; 86.8% in the test with HT29 colon; 84.3% with SNB-75 CNS. Moreover, the growth in the test with SNB-19 CNS was 106%; with U251 CNS it was 69.5%; with PC-3 prostate, 94.6%; in the test with SK-MEL-5 melanoma, 98.7%; in the test on UACC-62 melanoma, 99.2%; with LOX IMVI melanoma it was 100%. Also, the growth in the test with SK-MEL-28 melanoma is 110%.
As to `COc1cc(-c2nc(C(=O)Nc3ccc(C)cc3)nn2-c2ccc(F)c(F)c2)cc(OC)c1OC`, the growth in the test with DU-145 prostate was 100%; in the test with K-562 leukemia, 101%; in the test on MALME-3M melanoma it was 89%; in the test with MDA-MB-231 breast, 96.1%; in the test on RXF 393 renal, 116%; in the test with SF-268 CNS, 89.2%. Further, the growth in the test with SF-295 CNS is 94%; in the test with SF-539 CNS, 107%; in the test on M14 melanoma it was 94.6%; with HCT-15 colon, 94.7%; in the test on HT29 colon, 75.5%; in the test on SNB-75 CNS it was 84.9%. Further, the growth with U251 CNS was 100%; in the test with PC-3 prostate, 96.7%; with SK-MEL-5 melanoma, 95.8%; in the test on UACC-62 melanoma it was 105%; in the test on LOX IMVI melanoma, 99%; with SK-MEL-28 melanoma it was 108%.
Take `Clc1ccc2c(NCCCNCc3ccc4c(c3)OCO4)ccnc2c1`: the growth is 58.1% in the test on DU-145 prostate; -10.9% (active) in the test on K-562 leukemia; -69.6% (active) in the test on MALME-3M melanoma; 12.9% in the test on MDA-MB-231 breast; 19% in the test on RXF 393 renal; 62% with SF-268 CNS. In addition, the growth was 59.8% with SF-295 CNS; -86.7% (active) in the test on SF-539 CNS; -72.5% (active) with M14 melanoma; 13.2% in the test with HCT-15 colon; 96.2% with SNB-75 CNS; 88.7% in the test on SNB-19 CNS. Moreover, the growth with U251 CNS is 10.6%; with PC-3 prostate it was 51.6%; in the test on SK-MEL-5 melanoma it was -96% (active); with UACC-62 melanoma it was 89.8%; with LOX IMVI melanoma it was 8.83% (active); with SK-MEL-28 melanoma it was 51.2%.
